Screening results as filed in PubChem BioAssay.
The full list was thinned out, with hits kept by preference.
Vaccinia Venus: inhibitors of vaccinia virus (Venus reporter); Vaccinia virus Venus reporter expression, fluorescence; Potency, µM (top dose mostly 36.5 µM), for inactives: top-dose activity change, negative = inhibition, usual class: inhibitors; 0.46% of 330,000 active; AID 720580; calls by dose curve; tested in A549 cells; further: potency means the concentration at half of the fitted maximal effect; on the % scale 0 is the no-effect control and ±100 the full control effect; nearly all actives have a fitted effect of over 30% in size
Cycloheximide cs: counter-screen hit for Shiga toxin inhibitors, cycloheximide; cell reporter, cycloheximide protein synthesis inhibition counterscreen; max response, %; 12% of 300,000 active; AID 2314; in the data active means max response mostly above about 13%, no sharp cut-off; inactive means mostly below about 14%; further: read at 38.3 µM for the half of the compounds with a filed dose; 0% is about no effect
Marburg entry inh: inhibitors of Marburg virus binding or cell entry; AID 540276; 1.8% of 300,000 active; Marburg virus pseudotyped entry inhibition, cell reporter; Potency, µM (highest dose often 37.8 µM), for the others: top-dose activity change, negative = inhibition, actives largely listed as inhibitors; calls by dose curve; tested in HEK293 cells; further: potency means the concentration at half of the fitted maximal effect; on the % scale 0 is the no-effect control and ±100 the full control effect
LASV entry inh: inhibitors of Lassa virus binding or cell entry; 1.2% of 300,000 active; AID 540256; Potency, µM (series often up to 37.9 µM), for the others: at the highest dose activity change, negative = inhibition, usual class: inhibitors; Lassa virus pseudotype entry inhibition, cell reporter; calls by dose curve; tested in HEK293 cells; further: potency means the concentration at half of the fitted maximal effect; on the % scale 0 is the no-effect control and ±100 the full control effect; nearly all actives have a fitted effect of over 50% in size
Vaccinia mCherry: inhibitors of vaccinia virus infection (mCherry reporter signal) | Potency, µM (highest dose often 36.5 µM), for inactives: top-dose activity change, negative = inhibition, most hits filed as inhibitors | 0.63% of 310,000 active | Vaccinia virus mCherry reporter infection, fluorescence; calls by dose curve; tested in A549 cells; further: potency means the concentration at half of the fitted maximal effect; on the % scale 0 is the no-effect control and ±100 the full control effect; nearly all actives have a fitted effect of over 35% in size
Shiga inhibitor: blocks Shiga toxin action in Vero cells. 9.2% of 290,000 active. inhibition, % at 38.7 µM. Vero cells, Shiga toxin protein synthesis inhibition reporter. AID 2315; in the data active means inhibition mostly above about 28%, no sharp cut-off; inactive means mostly below about 43%; further: 0% is about no effect
Starred values were filed as active, the others as inactive; i = inactive; ? = inconclusive; / = no result given; + = active, no number; [ ] = another dose, or the depositor's remark.

SMILES	Vaccinia Venus	Cycloheximide cs	Marburg entry inh	LASV entry inh	Vaccinia mCherry	Shiga inhibitor
Oc1ccc(Br)cc1C1C=C(c2ccc3c(c2)OCO3)NC(c2cccc(F)c2)N1 (centres undefined)	/	34*	/	/	/	50
CCOc1ccc(Cn2nnc(C(=O)Nc3cccc(SC)c3)c2N)cc1	-13%	/	-2%[46.1 µM]	21%[46.1 µM]	-24%	/
COc1ccc(OCc2cc(C(=O)NCC3CCCCO3)no2)c(Cl)c1 (centres undefined)	-10%[7.34 µM]	46*	/	/	i[7.34 µM]	74*
O=C(NCCNc1ccc(Cl)cc1[N+](=O)[O-])c1ccccc1F	/	12*	/	/	/	19
COc1cc(OC)c(NC(=O)Nc2ccc3c(c2)N(C)C(=O)c2ccccc2S3)cc1Cl	?	/	10µM*	-24%[46.1 µM]	-14%	/
Cc1ccc2nc(-c3ccc(NC(=O)CSc4ccccc4)cc3)[nH]c2c1	-26%	33*	?	?	-18%	+
COc1ccc(OCCn2cc(C=O)c3ccccc32)cc1	-12%	-3	?	?	-13%	12
CC(=O)Nc1ccc(NC(=O)CNC(=O)c2sc3ccccc3c2Cl)cc1	3%	/	?	-1%	i	/
CCC(=O)c1c[nH]c(C(=O)NCCc2ccccn2)c1	-11%	26*	-26%[46.1 µM]	0%	/	42
CCc1ccc(Nc2nnc(-c3cc4cc(OC)ccc4oc3=O)s2)cc1	-17%	/	/	-1%[46.1 µM]	-11%	/
Cc1ccccc1OCC(=O)Nc1ccccc1-c1ccccc1	/	18*	0%	/	/	42*
COc1cccc(CNc2nccn(-c3cc(C)cc(C)c3)c2=O)c1	-9%	/	/	-4%[46.1 µM]	-14%	/
CCSc1ncc(Cl)c(C(=O)Nc2c(C(=O)Nc3ccccc3)oc3ccccc23)n1	-7%	/	-3%[46.1 µM]	?	i	/
CCNC(=O)c1ccc(CSc2nc3ccccc3s2)cc1	-10%	-2	-18%[46.1 µM]	?	i	-11
CC(C)c1ccc2c(c1)CC[C@H]1[C@](C)(CN)CCC[C@]21C	-30%	/	/	/	?	/
Cc1cc(N2CCN(C)CC2)nc2ccc(NC(=O)c3ccc(C(C)(C)C)cc3)cc12	14µM*	/	?	5%[46.1 µM]	?	/
CNC(=O)c1cc(C(=O)c2ccccc2C(F)(F)F)c[nH]1	1%	-2	6%[46.1 µM]	4%[46.1 µM]	2%	-13
O=C1CN(C(=O)/C=C/c2ccc(Cl)cc2)c2ccccc2N1	-20%	13	?	?	i	13
Cc1ccc(-n2ncc3c(=O)n(CC(=O)OCc4ccccc4)cnc32)cc1	/	31*	-4%	-6%	/	57
CC(C)C(=O)OCC(=O)NCc1ccccc1Cl	3%	29*	7%[46.1 µM]	0%	-3%	28
O=C(O)Cc1csc(-c2ccccc2)n1	-9%	16	-7%[46.1 µM]	9%[46.1 µM]	i	21
Cc1ccc(-c2nc(C)c(CCNC(=O)C(=O)Nc3ccc(C)c(Cl)c3)s2)cc1	-22%	/	/	?	-27%	/
COc1c(OC)c(O)c2c(=O)cc(-c3c(O)cccc3O)oc2c1OC	-16%	17*	/	/	2%	43
O=C(Nc1cc(N2CCCCC2)ncn1)c1ccc(F)cc1	/	26*	1%	9%	/	41
O=C(Nc1cc(N2CCOCC2)ncn1)c1ccc(F)cc1	-9%	33*	?	?	4%	75*
SMILES	Vaccinia Venus	Cycloheximide cs	Marburg entry inh	LASV entry inh	Vaccinia mCherry	Shiga inhibitor
O=C1c2ccccc2NC2(CCCCC2)N1N=C1CCCCC1	-12%	60*	7%	13%	i	44*
Cc1ccc2oc(-c3cc(NC(=O)Cc4ccccc4)ccc3Cl)nc2c1	-27%	/	10%[46.1 µM]	?	-17%	/
COc1ccccc1OCCn1c(COc2cc(C)ccc2C)nc2ccccc21	-16%	/	-1%[46.1 µM]	-19%[46.1 µM]	-19%	/
CC(C(=O)N(C)C1CCCCC1)N1CCC(C(N)=O)CC1 (centres undefined)	4%	-4	?	0%[46.1 µM]	-5%	4
Clc1ccc(N2N=C(c3cccs3)CC2c2ccco2)cc1 (centres undefined)	0%	37*	-3%[46.1 µM]	20%	/	7
COc1ccc2c(c1)cc1c(=O)n(CC(=O)NCc3ccco3)nc(C)n12	8%	/	?	/	11%	/
O=C(Nc1cccc(Cl)c1)Nc1ccc2nccnc2c1	/	31*	/	/	/	55*
CCCCn1c(-c2ccc(Cl)c(Cl)c2)nc2cc3[nH]c(=O)c(C(C)C)nc3cc21	-26%	-1	/	/	?	2
Cc1ccc(C)c(-n2c(-c3ccc(Br)cc3)csc2=NC(=O)c2ccccc2F)c1	-10%	-1	1.3µM*	?	-10%	-11
CC(=O)c1ccc(NC(=S)NCCc2cccc(Cl)c2)cc1	-14%	27*	?	?	i	78*
CCc1noc(C)c1C(=O)NC1CCCc2c1cnn2-c1cc(C)cc(C)c1 (centres undefined)	/	34*	/	/	/	34
O=C(NC1CCN(Cc2ccccc2)CC1)c1cn(-c2ccccc2)nc1-c1cccnc1	?	/	11µM*	-3%[46.1 µM]	?	/
COC[C@H]1O[C@@H]2O[C@@H]1[C@@H](C=Cc1ccccc1)C[C@H]2C	/	/	5%[14.2 µM]	/	/	/
Cn1c(-c2ccc(F)cc2)cnc1NCc1ccc(F)cc1F	/	13	/	/	/	23*
COC(=O)[C@]12CCCCC=C1N(CCC1=CCCCC1)C(=O)[C@H](CC(=O)N1CCN(C(=O)c3ccco3)CC1)C2	-9%	/	/	/	1%	/
CC(=O)c1ccc(-c2ccc(C(=O)N3CCN(c4ccc(F)cc4)CC3)o2)cc1	/	21*	/	/	/	19
Cc1oc(C(C)(C)C)cc1C(=O)Nc1cccc(/C=C/C(=O)O)c1	-8%	3	14%	6%	-11%	54
S=C(NCc1ccccc1)NC1CCCCC1	/	10	/	/	/	1
O=C(COc1ccc2c(c1)oc(=O)c1ccccc12)NC(Cc1ccc(Cl)cc1)C(=O)O (centres undefined)	-1%	-1	/	/	-1%	-6
O=C(CCC1COc2ccccc2O1)N1CCCC1 (centres undefined)	-21%	8	15%	15%	/	8
COc1cc(-c2cc(=O)c3ccccc3o2)ccc1O	8%	37*	/	/	i	61*
CC1CCCCC1n1c(=S)[nH]c2ccccc2c1=O (centres undefined)	-20%	-5	?	10%	0%	-23
OC1(c2cccnc2)CCN(Cc2ccc3c(c2)CN(Cc2ccsc2)CCO3)CC1	-16%	/	/	/	-13%	/
Cc1c(C(=O)Oc2ccc(-c3cnc4ccccc4n3)cc2)cccc1[N+](=O)[O-]	4%	37*	1%[46.1 µM]	?	-5%	95*
CCOc1ccc(/C=N/O)cc1	0%	-3	7%	/	-18%	-13
COCCNC(=O)c1sc2nc(-c3ccccc3)cn2c1C	-1%	29*	34%	23%	3%	70*
COc1ccc(/C=N/NC(=O)c2nn(C)cc2Br)cc1CSCc1ccco1	-16%	31*	15%	-21%	i	38*
Cc1c(C(=O)NCC2CCCO2)sc2nc(-c3ccc(F)cc3)cn12 (centres undefined)	?	32*	/	/	0%	32
CCOC(=O)C(c1ccc(OC)c(OC)c1)C1c2ccccc2C=C(C)N1C(=O)OC (centres undefined)	/	/	-18%[14.2 µM]	?	/	/
O=Cc1ccc(-c2ccc(F)cc2)o1	-10%	-1	2%[46.1 µM]	2%[46.1 µM]	-10%	13
